# Test results from the supplement of paper PMC7156485.
# ± gives the standard deviation of the averaged measurements.
# Columns and labels:
# Conditions in all cases: concentration: 10 µM; 24 h
# HCC1569 [1] = assay: cell number relative to DMSO (% of DMSO); higher = more cells (less growth inhibition / toxicity)
# Method in brief: (§1)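 After 24 h at 37 °C with compounds at 10 µM, in triplicate, HCC1569 and TDF cells were fixed with 3.7% formaldehyde. Immunostaining used a rabbit anti-H1.0 antibody and an AlexaFluor 647 secondary, with DAPI, and six fields per well were imaged at ×10. H1.0 nuclear intensity or cell number is presented as percent of the plate control, from the median of replicates, with HCC1569 values smoothed for positional effects.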
# TDF [2] = assay: as above
# Method in brief: as §1
# TDF [3] = assay: H1.0 immunofluorescence intensity relative to DMSO (% of DMSO); higher = stronger H1.0 induction, active = 120 or more
# Method in brief: as §1
# HCC1569 [4] = assay: H1.0 immunofluorescence intensity relative to DMSO (% of DMSO); higher = stronger H1.0 induction, active = 140 or more
# Method in brief: as §1
# 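Throughout, for H1.0 immunofluorescence intensity relative to DMSO: TDF is a line of transformed human dermal fibroblasts of mesenchymal origin.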
# 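Throughout, for cell number relative to DMSO: TDF denotes transformed human dermal fibroblasts of mesenchymal origin.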
Structure (SMILES),cell number (HCC1569 [1]),cell number (TDF [2]),H1.0 immunofluorescence intensity (TDF [3]),H1.0 immunofluorescence intensity (HCC1569 [4])
Cl.NCCCCC(=O)O [5-Aminovaleric acid hydrochloride],102,107,96.1 (inactive),91.6 (inactive)
CCC(C)C(CC)C(N)=O (stereo not given) [2-ethyl-3-methylpentanamide],103,107,92.3 (inactive),96.6 (inactive)
"CCCCCC(O)C=CC1C(O)CC(O)C1CC=CCCCC(=O)O (stereo not given) [9b,11a Prostaglandin F2]",100,98,93.3 (inactive),97.5 (inactive)
COc1cc(OC)cc(C(CNc2ncnc3c2ncn3C2OC(CO)C(O)C2O)c2ccccc2C)c1 (stereo not given),101,103,94.5 (inactive),100 (inactive)
Cl.O=C(CCCN1CCC(O)(c2cccc(C(F)(F)F)c2)CC1)c1ccc(F)cc1 [Trifluperidol hydrochloride],101,111,98.4 (inactive),105 (inactive)
COc1ccc(CCN(C)CCc2ccc(OC)c(OC)c2)cc1OC.Cl [YS-035 hydrochloride],99.4,108,96.6 (inactive),98.3 (inactive)
CCN(CC)CCOC(=O)c1ccc(N)cc1.Cl [Procaine hydrochloride],105,100,91.3 (inactive),97.8 (inactive)
NCC(O)(CS(=O)(=O)O)c1ccc(Cl)cc1 (stereo not given) [2-Hydroxysaclofen],101,94.6,97.7 (inactive),93.4 (inactive)
Oc1cccc(-c2nc(N3CCOCC3)c3oc4ncccc4c3n2)c1,56.8,70,88 (inactive),205 (active)
CCn1ccnc1CC1COc2ccccc2O1.Cl (stereo not given) [Imiloxan hydrochloride],103,105,88 (inactive),100 (inactive)
CCCCCCCCC=CCCCCCCCC(=O)O [9(Z)-Octadecenoic acid],104,97.1,97.5 (inactive),103 (inactive)
Cl.O=C(OCCN1CCOCC1)C1(c2ccccc2)CCCCC1,99.8,111,90.5 (inactive),94 (inactive)
"N#CCCc1ccc2c(c1)-c1[nH]c3ccc([N+](=O)[O-])cc3c1CC(=O)N2 [Alsterpaullone,                   2-Cyanoethyl]",63.2,32.7,112 (inactive),113 (inactive)
CC(C)CC(NC(=O)C(Cc1ccccc1)NC(=O)c1cnccn1)B(O)O (stereo not given) [Bortezomib],34.2,10.2,144 (active),59.7 (inactive)
CC(C)C(=O)Nc1ncc(-c2cc(C(F)F)nn2-c2c(Cl)cccc2Cl)s1,75.5,69.8,111 (inactive),111 (inactive)
CCC(NC(C)C)C(O)c1ccc(O)c(O)c1.CS(=O)(=O)O (stereo not given) [Isotharine mesylate],103,112,92.8 (inactive),91.5 (inactive)
CC12CCC(=O)C=C1CCC1C2C(=O)CC2(C)C1CCC2(O)C(=O)CO (stereo not given) [Cortisone],87.8,82,106 (inactive),97 (inactive)
COc1nccc(-c2c(-c3ccc(F)cc3)ncn2C2CCC(O)CC2)n1 (stereo not given),100,112,85.5 (inactive),117 (inactive)
NC(C(=O)O)C1CC(Cl)=NO1 (stereo not given) [Acivicin],93.2,68.8,122 (active),108 (inactive)
COc1cc(CC(=O)O)ccc1O [4-Hydroxy-3-methoxyphenylacetic acid],105,106,102 (inactive),97 (inactive)
O=C(O)c1cn(-c2ccc(F)cc2)c2cc(N3CCNCC3)c(F)cc2c1=O [Sarafloxacin],105,95.3,99.5 (inactive),95.9 (inactive)
CCCCCC(O)C=CC=CCCCCCCCC(=O)O (racemic),102,107,95.9 (inactive),101 (inactive)
CC(C)S(=O)(=O)N[C@H]1CCOC[C@@H]1c1ccc(-c2ccc(C#N)s2)cc1,100,98.3,96.5 (inactive),104 (inactive)
CC(C)(C)c1cnc(CSc2cnc(NC(=O)C3CCNCC3)s2)o1,105,102,95 (inactive),100 (inactive)
COCCCCCCCCCCCC(=O)O [12-Methoxydodecanoic acid],101 ± 1.2,95.9 ± 11,95.5 (inactive),98.5 (inactive)
